# High-throughput results: PubChem, several laboratories
# Compounds with a hit are over-represented: about 9.6% of the library has one in this group of screens.
# PLAP activator: PLAP enzyme activators, biochemical, luminescence, HTS; Alkaline phosphatase, placental type (Homo sapiens), P05187; purified PLAP enzyme, luminescent substrate read-out; stronger effect = higher value; activation fold at 20 µM; 96,000 tested, 1.2% active; AID 696, 2007; in the data active = activation fold above about 2
# Target sequence (P05187 whole entry, looked up): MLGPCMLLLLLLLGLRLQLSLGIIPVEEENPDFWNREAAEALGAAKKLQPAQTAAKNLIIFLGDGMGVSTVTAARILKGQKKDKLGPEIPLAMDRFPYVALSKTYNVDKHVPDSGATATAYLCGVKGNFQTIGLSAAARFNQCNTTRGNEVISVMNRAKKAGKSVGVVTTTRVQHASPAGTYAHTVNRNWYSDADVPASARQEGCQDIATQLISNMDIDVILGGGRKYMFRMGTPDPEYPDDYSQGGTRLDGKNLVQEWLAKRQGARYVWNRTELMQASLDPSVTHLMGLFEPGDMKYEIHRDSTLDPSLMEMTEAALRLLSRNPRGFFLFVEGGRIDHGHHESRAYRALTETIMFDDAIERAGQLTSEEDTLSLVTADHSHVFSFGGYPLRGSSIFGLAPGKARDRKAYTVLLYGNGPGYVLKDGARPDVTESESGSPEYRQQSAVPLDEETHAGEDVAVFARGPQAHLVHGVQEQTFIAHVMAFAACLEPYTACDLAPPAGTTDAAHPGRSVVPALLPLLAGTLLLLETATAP
# PostGolgi ctrl: growth inhibition of yeast control strain, primary screen, counter-screen for post-Golgi transport modulator project; efflux-deficient yeast background strain, growth absorbance A615, 16 h; 98,000 tested, 5% active; AID 738, 2007; inhibition, % at 10 µM
# Cav32 inh: Cav3.2 calcium influx blockers – cell-based, Fluo-4 calcium fluorescence, FDSS, MLSMR library, primary screen; Voltage-dependent T-type calcium channel subunit alpha-1H (Homo sapiens), O95180; Cav3.2-expressing cells; stronger effect = lower value; B-score at 10 µM; 100,000 tested, 4% active; AID 449739, 2010;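 active = single-dose well whose peak fluorescence ratio is a statistical outlier from its plate by either plate-standardised score or position-corrected B-score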
# hDAT+cocaine: changed hDAT dopamine uptake under cocaine IC80, either direction, primary screen, cocaine antagonist project, cell-based, LLC-PK1 hDAT, [14C]-dopamine uptake, MLSMR; B-score at 10 µM; 110,000 tested, 1.3% active; AID 449768, 2010; LLC-PK1 hDAT cells, [14C]-dopamine uptake with cocaine IC80; actives deviate in either direction;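 active = Z score or B-score, a plate-position-corrected score, falls beyond the plate's 99.7% confidence bounds, in either direction; inactive = both scores lie inside the 99.7% bounds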;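 note: scored against the spread of the other compound wells on the same plate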
# PostGolgi yeast: phenotypic screen on post-Golgi transport, primary screen | 98,000 tested, 0.9% active | inhibition, % at 10 µM | post-Golgi transport phenotypic cell assay | AID 739, 2007;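 note: yeast cells grown in 1536-well plates; yeast grown about 18 h at 30C before absorbance read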
# Active calls of the source: *; . = no result shown. Cut-off read from the data, not from the text of the source, unless noted: active = inhibition above about 30%; inactive = the rest.
SMILES,PLAP activator,PostGolgi ctrl,Cav32 inh,hDAT+cocaine,PostGolgi yeast
c1ccc(Oc2cccc(NC3=NCCC3)c2)cc1,1.2,1.4,-0.00141,-0.0629,0.2
CCOC(=O)Nc1cc2c(C)cc(=O)oc2cc1C,1.1,0.7,.,.,15.0
CC(Sc1nnc(-c2cccnc2)n1-c1ccccc1)C(=O)NCc1ccc2c(c1)OCO2 (stereo not given),0.9,8.6,0.745,0.181,-1.1
O=C(/C=C/c1cccc(Cl)c1)c1nc2ccccc2[nH]1,1.1,92.7*,0.0778,.,100.3*
C=C1CCN([C@@H](CC(C)C)C(=O)N2CCOCC2)S(=O)(=O)c2ccccc21,.,.,2.15,-0.584,.
COc1ccc(-n2cnc3c(cnn3CCC#N)c2=N)cc1,1.1,-1.2,.,-0.536,-7.8
O=C(NCc1ccccc1)N1CCN(c2ccccc2F)CC1,0.9,31.4*,-0.876,-0.0472,3.5
Cc1ccc(-n2nnnc2SC(C)C(=O)Nc2ccc(Cl)cn2)cc1 (stereo not given),0.8,26.9,-4.11*,-0.338,7.4
COc1ccc(N2CCCn3c2nc2c3c(=O)n(Cc3ccccc3F)c(=O)n2C)cc1,1.1,.,.,.,.
COc1ccc(-c2csc(NCCc3nc4cc(Cl)c(Cl)cc4n3CCCO)n2)cc1,.,.,-0.487,2.97,.
Cc1cc(OCC(=O)NCCCN(C)C)cc(C)c1Br,1.9,-3.4,0.0242,-0.0863,-4.6
COc1ccc(-n2c(Cc3cccn3C)nnc2SCC(=O)Nc2ccccc2OC)cc1,1.4,4.2,-2.73*,0.879,4.0
CC(C)(C)n1nnnc1C(c1cccs1)N(Cc1cccnc1)Cc1ccccc1Cl (stereo not given),1.8,26.7,-3.94,0.695,-5.6
COCCCn1c(C)nc2c(c1=O)c1nc3ccccc3nc1n2CCc1ccccc1,1.2,11.5,-1.1,-0.544,8.8
Cc1cc(S(=O)(=O)NCc2cccnc2)ccc1-n1cnnn1,0.8,-2.3,0.253,0.136,1.3
Cn1c2ccccc2c(=O)c2c(=O)n(C3CCCCC3)c(-c3cccs3)nc21,0.8,26.1,-4.31*,-0.765,9.8
CC(C)Oc1ccc(Cc2c(O)nc(NCCCN(C)C)[nH]c2=O)cc1,.,11.4,0.904,-0.25,0.6
COc1ccccc1NC(=O)C(=O)N1N=C(C(C)C)CC1(O)C(F)(F)F (stereo not given),1.2,-11.6,-0.959,-0.852,-7.3
CC(=O)Nc1sc2c(c1C(c1ccccc1)N1CCOCC1)CCCC2 (stereo not given),1.3,25.0,-6.26*,-0.222,9.4
COC(=O)CC/C(O)=C1\C(=O)CC(C)(C)CC1=Nc1ccccc1OC,1.1,1.9,-0.255,0.257,7.5
CCOC(=O)c1cc2sccc2n1CCCN1C(=O)c2ccccc2C1=O,1.3,31.6*,-2.61,-0.411,-3.6
NC(=O)C(c1ccc(Cl)cc1)c1ccc(Sc2ccc(Cl)cc2)nn1 (stereo not given),1,10.3,-4.29*,1.31,-1.8
COc1ccc(CCNC(=O)/C=C/c2ccc(C)cc2)cc1OC,1,27.8,-1.16,-0.362,-1.8
CC1CCCCN1Cc1ccc(N)cc1 (stereo not given),.,.,-0.0451,-0.184,.
CCOC(=O)c1ccc(N=c2sc(C(=O)OC)cc(=O)n2C2CC2)cc1,.,32.5*,.,-0.601,4.8
SMILES,PLAP activator,PostGolgi ctrl,Cav32 inh,hDAT+cocaine,PostGolgi yeast
Cc1ccc(-n2c(Cn3cnc4ccccc43)nnc2SCC(=O)O)cc1,.,2.7,0.647,0.0606,9.4
Cc1ccc(NC(=O)N2CCCC2C(=O)NCCc2ccccc2)cc1 (stereo not given),0.7,1.5,0.115,0.243,9.3
COc1cccc(-n2ccnc2SCC(=O)Nc2cc(OC)ccc2OC)c1,1,10.3,.,1.52*,11.3
CCOc1cc2nc(-c3ccc(OC)c(OC)c3)nc(N3CCOCC3)c2cc1OC,1.4,17.8,-5.97*,0.88,4.8
Cc1cc(Nc2ccc(C)c(Br)c2)n2nc(C)nc2n1,.,4.6,0.131,-1.02,-10.2
CCOC(=O)C1CCN(C(=O)COc2ccc(S(=O)(=O)NC(C)C)cc2)CC1,1.2,-6.0,-1.16,0.171,13.6
Cc1ccc(S(=O)(=O)N2CCN(C(=O)CSc3nc4ccccc4c(=O)[nH]3)CC2)cc1,.,1.6,0.818,-0.138,2.4
CCCCN(CC)CCNc1c(NC2CCN(C(=O)OCC)CC2)c(=O)c1=O,1.3,35.8*,-0.683,-0.686,-3.7
CCN(C(=S)Nc1ccccc1F)C1CCCCC1,1,-1.9,-0.518,-0.048,6.6
CN(c1ccccc1)c1nc(-n2ccnc2)nc(-n2ccnc2)n1,1,55.2*,-0.415,0.85,48.3*
O=C(CSc1ccc(Cl)cc1)N1CCC(c2nc3ccccc3s2)CC1,1.2,41.1*,-2.8,-0.226,3.5
N#C/C(=C/c1ccc(N2CCOCC2)o1)c1nc2ccccc2[nH]1,.,.,-10.2*,0.323,.
CCOC(=O)N1CCC(Nc2c(NCCCOC)c(=O)c2=O)CC1,1,47.4*,0.571,-0.0131,9.4
CCOC(=O)CN(C(=O)CSc1nnc(Cc2ccccc2)n1-c1ccc(C)cc1)c1ccccc1,.,.,-8.43*,2.7*,.
COc1cc(C(Nc2ccccn2)c2ccc3ccc(C)nc3c2O)cc(OC)c1O (stereo not given),2*,0.5,0.384,1.46,3.5
CCOC(=O)Cc1cc(OC)c(OC)cc1Cc1cc(OC)c(OC)cc1CC(=O)OCC,1.4,13.4,-0.303,1.15,2.2
Cc1ccc(N2C(=O)c3cccc4c(N5CCN(C)CC5)ccc(c34)C2=O)c2cccnc12,1.2,7.1,-4.31*,0.0352,-7.4
COc1ccc(OCc2nc(C#N)c(N3CCN(c4ccc(OC)cc4)CC3)o2)cc1,.,20.7,-4.48*,1.02,-1.3
O=C(C1CCN(S(=O)(=O)c2ccc3c(c2)OCCO3)CC1)N1CCc2ccccc21,0.8,33.3*,0.482,-0.0714,-10.3
Fc1ccc(CSc2nnc(Cc3sc(-c4ccccc4)nc3-c3ccccc3)o2)cc1,0.7,-3.0,0.674,0.423,-9.4
NCCCC[C@H](NC(=O)C1CCNCC1)c1nnc(CN)o1,.,.,0.137,-0.667,.
CCOc1ccc(-c2cc3nc(C4CCN(C(=O)OC(C)(C)C)CC4)c(C(=O)O)cn3n2)cc1,1.4,17.5,-0.766,3.42*,3.9
CCn1cc(C(=O)NCc2ccco2)c(=O)c2cc(S(=O)(=O)N3CC(C)CC(C)C3)ccc21 (stereo not given),1.2,3.9,-8.11*,1.12,-0.5
N=c1c(C(=O)NCc2ccco2)cc2c(=O)n3ccccc3nc2n1Cc1ccc(Cl)cc1,1.4,34.5*,-2.13,2.05,11.5
O=C(CN1CCN(S(=O)(=O)c2ccc(F)cc2)CC1)Nc1ccc2c(c1)OCCO2,1.1,13.6,-0.0268,0.179,-1.4
N#Cc1nc(COc2ccccc2F)oc1NCCc1ccccc1,0.9,22.7,.,.,-5.5
Cc1ccc(Cn2c(SCC(=O)Nc3cc(C)on3)nc3ccccc3c2=O)cc1,1.1,3.5,-0.562,-0.282,1.3
Cn1cc(C(=O)c2ccc(Cl)cc2Cl)cc1C(=O)N/N=C(\N)COc1ccccc1,1.5,3.3,-6.6*,0.239,-11.9
O=C(CSc1ncnc2c1oc1ccccc12)N1CCCc2ccccc21,1.4,44.2*,-2.57,0.664,0.0
CCN(CC)CCN1C(=O)c2ccccc2NC1c1cccc(F)c1 (stereo not given),1,6.2,0.97,0.716,10.8
